Shown are actives, neighbours in structure and some others; about 2.3% of the full set was active somewhere.
Rce1 inhib: yeast Rce1p protease inhibitors, primary screen, biochemical, fluorescence, cell-free homogeneous; CAAX prenyl protease 2 (Saccharomyces cerevisiae (strain ATCC 204508 / S288c)), Q03530; yeast membranes, quenched prenylated peptide cleavage fluorescence; calls only; 290,000 tested, 0.27% active; AID 2563, 2010;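 active = fall in fluorescence gain of 50% or more versus controls, with final raw signal at or below 3038400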;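 note: plate controls were neutral control wells for no effect and wells lacking membranes for full effect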
PfM18AAP inh: PfM18AAP inhibitors, malaria aminopeptidase, primary screen, biochemical, QFRET, recombinant enzyme; M18 aspartyl aminopeptidase (Plasmodium falciparum 3D7); H-Glu-NHMec fluorogenic cleavage; inhibition, % at 7.35 µM; 290,000 tested, 1.2% active; AID 1822, 2009;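 active = inhibition above the campaign mean inhibition over all tested compounds plus 3 SD, cut at about 28% in these data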;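 note: 0% = plate median of test compound wells and 100% = 2 mM ZnCl2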
FID counter: compounds displacing fluorescent DNA intercalator, primary screen, artefact control for HCV NS3 helicase inhibitor project, biochemical, FID fluorescence; 290,000 tested, 0.17% active; DNA fluorescent intercalator displacement; inhibition, % at 7.9 µM; in the data active = inhibition above about 37%;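 note: 0% = vehicle and 100% = reference compound; higher means more ethidium bromide displaced from hairpin DNA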
Kir21 inh: inhibitors of mouse Kir2.1 inward-rectifier potassium channel | Inward rectifier potassium channel 2 (Mus musculus), P35561 | HEK293-Kir2.1, FluxOR thallium flux fluorescence; stronger effect = lower value | B-score at 10 µM | 310,000 tested, 0.85% active;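 active = fluorescence ratio B-score at or below minus 3 SD of library scores, with starting-brightness B-score within 2 SD, cut at about -4.2 in these data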;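 note: channel flux triggered by added potassium and thallium sulfate stimulus; B-score of peak minus minimum fluorescence over baseline after thallium stimulus; more negative B-score means stronger Kir2.1 block with less thallium influx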
Target sequence (P35561 whole entry, looked up): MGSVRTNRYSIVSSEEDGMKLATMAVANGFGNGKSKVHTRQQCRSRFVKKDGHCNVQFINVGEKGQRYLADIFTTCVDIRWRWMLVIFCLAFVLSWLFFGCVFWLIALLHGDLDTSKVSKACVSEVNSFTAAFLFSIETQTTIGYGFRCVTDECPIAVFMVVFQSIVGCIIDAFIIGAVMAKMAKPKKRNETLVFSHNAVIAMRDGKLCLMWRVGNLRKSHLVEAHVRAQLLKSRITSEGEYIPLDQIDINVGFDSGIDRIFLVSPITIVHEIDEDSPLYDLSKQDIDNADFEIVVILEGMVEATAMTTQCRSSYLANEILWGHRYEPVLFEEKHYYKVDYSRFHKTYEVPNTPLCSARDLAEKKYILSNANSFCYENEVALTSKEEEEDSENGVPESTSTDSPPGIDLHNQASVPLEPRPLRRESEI
The depositor's hits bear a star; i = inactive; . = no result shown; + = active, no number.

SMILES | Rce1 inhib | PfM18AAP inh | FID counter | Kir21 inh
CCOC(=O)/C(C#N)=C\c1ccc2c(c1)OCO2 | i | -12 | 2 | 1.1
C=CCNc1oc(/C=C/c2ccccc2)nc1C#N | + | 6 | -11 | 0.69
CS(=O)(=O)N(Cc1ccccc1)c1ccc(C(=O)Nc2ccccc2C(=O)O)cc1 | i | -2 | -18 | 2.1
c1ccc(-c2ccccc2OCCOCCN2CCCCC2)cc1 | i | 8 | 11 | -2
O=C1c2c(O)cc(O)cc2O[C@H](c2ccc(O)c(O)c2)[C@H]1O | i | 79* | 0 | 0.09
Cc1ccc(N2CC(C(=O)Nc3ccc(S(=O)(=O)N4CCOCC4)cc3)CC2=O)cc1Cl (configuration not stated) | i | . | . | 0.7
Cc1c(OCC(=O)NC2CC(C)(C)NC(C)(C)C2)ccc2c3c(c(=O)oc12)CCC3 | i | -4 | 39* | -4.6*
OC(CNCc1ccc(F)cc1)(c1ccccc1)c1ccc(F)cc1 (configuration not stated) | i | 4 | 3 | -6.5*
CC1=CC(C)C2(COC(=O)Nc3ccccc3)COC(C)C1C2C (configuration not stated) | i | -1 | -20 | -1.7
Cc1c(NC(=O)C(C)OC(=O)COc2cccc3c2OC(C)(C)C3)c(=O)n(-c2ccccc2)n1C (configuration not stated) | i | -5 | -25 | 0.01
CCCCNC(=O)c1cc2c(=O)n3cccc(C)c3nc2n(Cc2ccccc2)c1=N | + | -4 | -5 | 0.56
O=C(Nc1ccc(C(=O)NCCCN2CCN(c3ccccc3)CC2)cc1)C1=CSCCO1 | i | -1 | 25 | -0.75
O=C(CCCc1c[nH]c2ccccc12)Nc1ncccc1O | i | 2 | -6 | 0.09
CCc1ccc2c(CN3CCN(Cc4ccccc4)CC3)cc(=O)oc2c1 | i | 2 | -1 | -5.2*
COc1ccc(Nc2nc(N)nc(CN3CCC(Cc4ccccc4)CC3)n2)cc1 | i | 1 | 4 | -4.4*
Nc1nsc2ccccc12 | i | 2 | 5 | -5.1*
CC(Oc1ccc(Cl)cc1)C(=O)N1CCCc2ccccc21 (configuration not stated) | i | 0 | -31 | -5.7*
CN(Cc1ccccc1)C(=O)c1ccc2c(c1)OCO2 | i | -14 | -8 | 0.58
COCCn1nnnc1CN(CCc1ccccc1)Cc1cc2cc(OC)ccc2[nH]c1=O | i | 2 | -2 | -0.7
COc1ccc(OC)c(/C=N/NC(=O)CCc2ccc(O)c(O)c2)c1 | i | 31* | 2 | -1.5
O=C(c1nn2c(C(F)(F)F)cc(-c3ccccc3)nc2c1Cl)N1CCN2CCCC2C1 (configuration not stated) | i | 3 | 2 | -0.15
OCCNCc1ccc(OCc2ccc(Cl)cc2Cl)cc1 | i | -7 | 33 | -7.5*
O=C(c1cccs1)c1coc2ccc(O)c(CN3CCOCC3)c12 | i | 12 | -3 | -4.2*
Cc1sc(NC(=O)c2ccccc2)c(C(=O)NC(C)C)c1C | i | 5 | -1 | -1.2
Cc1[nH]n(-c2ccccc2)c(=O)c1C(C[N+](=O)[O-])c1ccc(Cl)cc1 (configuration not stated) | i | 28* | 0 | -0.37
SMILES | Rce1 inhib | PfM18AAP inh | FID counter | Kir21 inh
CCCCNC(=O)Oc1c(Br)cc2sc(=O)oc2c1Br | . | 30* | -3 | .
CC(OC(=O)c1cccc(S(=O)(=O)N2CCCCC2)c1)C(=O)NC1CCCCC1C (configuration not stated) | i | 0 | -37 | 2
Cc1ccc(S(=O)(=O)N2CCCC2C(=O)NCc2ccccc2Cl)cc1 (configuration not stated) | i | 6 | -27 | 1.7
CCCN(C(=O)CCNC(=O)Cn1cnc2ccccc2c1=O)c1cccc(Cl)c1 | i | 1 | -33 | -0.97
CCOc1ccc(NC(=O)CN2CCN(C(=O)C3CCCO3)CC2)cc1 (configuration not stated) | i | 1 | -7 | 2.3
Cc1ccc(C)c(-n2cc[nH]c2=S)c1 | i | 30* | 1 | 0.34
COc1ccc(N/C=C2\CCOC2=O)cc1 | i | -1 | 2 | -1.1
COc1ccccc1-n1cc(-c2ccccc2)[nH]c1=S | i | 14 | -13 | 0.99
CCN(CC)S(=O)(=O)c1ccc(N/N=C/c2ccc(O)cc2O)nc1 | i | 37* | -4 | 1.9
CCC(C)Sc1cccc(-c2nc3cc(C)ccn3c2NCc2ccccc2)c1 (configuration not stated) | i | . | . | -1.4
c1ccc(-c2ccccc2OCCCCn2ccnc2)cc1 | i | -2 | 10 | -4.8*
Cc1ccc(C)c(OCC(=O)N/N=C/c2c(C)nn(-c3ccccc3)c2Cl)c1C | i | 0 | 0 | -4.4*
C/C(=N\Nc1ccccc1)c1cccc(N)c1 | i | 14 | -4 | -1.9
Fc1ccc2[nH]c3c(NCc4ccccc4)ncnc3c2c1 | i | 6 | 3 | -2.5
CCOC(=O)/C(=C/Nc1ccc(F)cc1)[N+](=O)[O-] | i | -3 | -3 | 1.8
Cc1ccc(Cl)cc1NC(=S)N(C)N | . | 17 | -4 | 0.14
OC1=C(O)c2nc3cc(F)ccc3nc21 | i | -1 | 38* | 0
CC(C)(C)NC(=O)CSc1ncnc2c1cnn2-c1ccccc1 | i | -1 | -30 | -0.43
CN(C)CCNc1cc(-c2ccncc2)nc2ccccc12 | i | -1 | 77* | 1.6
CC(Oc1ccc(Cl)cc1Cl)C(=O)NCCC1=CCCCC1 (configuration not stated) | i | 1 | -15 | -7*
CCCCCCCCCCOC(=O)Cn1c(COc2ccccc2OC)[n+](C)c2ccccc21 | i | -5 | 46* | -17*
c1ccc(C[n+]2csc3ccccc32)cc1 | i | 30* | -15 | -1.8
COC(=O)/C=c1\[nH]c2nnc(C)n2c1=O | + | 1 | 0 | 0.31
CC(=O)N(Cc1ccccc1C)c1cccc(C)c1C | i | -3 | -20 | -4.6*
COc1cc([N+](=O)[O-])ccc1NC(=O)NCC1CCN(Cc2ccc(Cl)cc2)CC1 | i | 24 | 18 | -5.6*
SMILES | Rce1 inhib | PfM18AAP inh | FID counter | Kir21 inh
CCOc1ccc(CN2CCNC(=O)C2CC(=O)NC2CCOCC2)cc1 (configuration not stated) | i | -1 | -5 | -0.48
O=C(NNC(=O)c1cc(Cl)nc2ccccc12)c1ccccc1F | i | . | . | 0.9
CCOc1ccc(OCC)c(NC(=O)C2CCN(S(=O)(=O)c3cccc4nonc34)CC2)c1 | i | -4 | -3 | -0.08
COc1ccccc1NC(=O)C(C)OC(=O)COc1cccc2c1OC(C)(C)C2 (configuration not stated) | i | . | . | -4.6*
CCCCNC(=O)c1onc(CSc2ccc(F)c(F)c2)c1C(=O)NCCCC | i | . | . | -0.13
Oc1ccc(/C=N/Nc2ncc(Br)cn2)c(O)c1 | i | 52* | 0 | 0.04
Fc1ccccc1Nc1nc2c(s1)CCc1ccccc1-2 | . | 42* | 4 | .
COc1ccc(CCN(C)C(=O)c2ccc(S(=O)(=O)Nc3ccccc3C)cc2)cc1OC | + | 2 | -47 | 0.85
